Among the data in PubChem BioAssay AID1745853 (National Center for Advancing Translational Sciences (NCATS), 2022) are activity change, negative = inhibition values, retold here.

Common to all, as to test: Primary Screen for Target Class Profiling of Small Molecule Inhibitors of Methyltransferases
Experiment [1] concerns the target Catechol O-methyltransferase (Homo sapiens) (UniProt P21964). As to conditions: purified enzyme, MTase-Glo SAH luminescence; activity change, negative = inhibition: at 40 µM, stronger effect = lower value; outcome: 40 uM. A digest of the protocol: (§1)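 Each enzyme was assayed with SAM and its substrate. SAH formation detected by MTase-Glo luminescence; single-point 40 uM screen[…].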

Experiment [2] has as its target Glycine N-methyltransferase (Homo sapiens) (UniProt Q14749). As to conditions: purified enzyme, MTase-Glo SAH luminescence; measured here: GNMT inhibition; at 40 µM; stronger effect = lower value. A digest of the protocol: as §1
In experiment [3] the target is Guanidinoacetate N-methyltransferase (Homo sapiens) (UniProt Q14353). As to conditions: purified enzyme, MTase-Glo SAH luminescence; measured here: GAMT inhibition; at 40 µM; stronger effect = lower value. In a few lines: as §1
For experiment [4], the target named is Histamine N-methyltransferase (Homo sapiens) (UniProt P50135). As to conditions: purified enzyme, MTase-Glo SAH luminescence; measured here: HNMT inhibition; at 40 µM; stronger effect = lower value. A digest of the protocol: as §1
Chain of Histamine N-methyltransferase (Homo sapiens) (P50135 whole entry, looked up): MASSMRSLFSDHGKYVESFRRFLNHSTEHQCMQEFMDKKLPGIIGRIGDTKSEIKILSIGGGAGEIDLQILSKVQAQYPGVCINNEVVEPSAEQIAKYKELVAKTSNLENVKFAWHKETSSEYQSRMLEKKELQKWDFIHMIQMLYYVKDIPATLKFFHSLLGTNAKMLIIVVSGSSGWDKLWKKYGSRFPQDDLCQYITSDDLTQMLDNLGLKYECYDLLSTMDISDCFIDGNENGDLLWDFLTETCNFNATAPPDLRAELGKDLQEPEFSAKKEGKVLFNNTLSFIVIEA
The target of experiment [5] is Nicotinamide N-methyltransferase (Homo sapiens) (UniProt P40261). As to conditions: purified enzyme, MTase-Glo SAH luminescence; measured here: NNMT inhibition; at 40 µM; stronger effect = lower value. A digest of the protocol:
as §1

In experiment [6] the target is Phenylethanolamine N-methyltransferase (Homo sapiens) (UniProt P11086). Conditions: purified enzyme, MTase-Glo SAH luminescence; measured here: PNMT inhibition; at 40 µM; stronger effect = lower value. In a few lines:
as §1

About 970 (3.9%) of roughly 25,000 compounds were called active. Not shown: some 8% with an inconclusive outcome. How the calls were made is not given here. The entries come from a sample that favours actives as a whole.
On the % scale 0 is the no-effect control and ±100 the full control effect.

Chain of Nicotinamide N-methyltransferase (Homo sapiens) (P40261 whole entry, looked up): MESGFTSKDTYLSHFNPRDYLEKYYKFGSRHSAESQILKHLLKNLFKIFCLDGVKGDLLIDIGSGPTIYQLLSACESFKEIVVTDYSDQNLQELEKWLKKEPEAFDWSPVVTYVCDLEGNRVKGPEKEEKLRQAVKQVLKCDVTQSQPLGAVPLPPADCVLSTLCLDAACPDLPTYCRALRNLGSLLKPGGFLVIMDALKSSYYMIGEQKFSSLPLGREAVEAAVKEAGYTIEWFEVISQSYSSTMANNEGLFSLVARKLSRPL
Chain of Glycine N-methyltransferase (Homo sapiens) (Q14749 whole entry, looked up): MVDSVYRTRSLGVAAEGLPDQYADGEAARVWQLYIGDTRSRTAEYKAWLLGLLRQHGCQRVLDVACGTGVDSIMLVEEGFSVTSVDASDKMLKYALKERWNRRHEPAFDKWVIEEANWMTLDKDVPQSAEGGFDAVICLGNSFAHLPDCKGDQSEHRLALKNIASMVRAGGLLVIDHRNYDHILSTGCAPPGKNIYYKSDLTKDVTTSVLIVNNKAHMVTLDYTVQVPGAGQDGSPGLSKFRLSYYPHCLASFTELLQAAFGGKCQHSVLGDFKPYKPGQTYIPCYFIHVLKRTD
Chain of Phenylethanolamine N-methyltransferase (Homo sapiens) (P11086 whole entry, looked up): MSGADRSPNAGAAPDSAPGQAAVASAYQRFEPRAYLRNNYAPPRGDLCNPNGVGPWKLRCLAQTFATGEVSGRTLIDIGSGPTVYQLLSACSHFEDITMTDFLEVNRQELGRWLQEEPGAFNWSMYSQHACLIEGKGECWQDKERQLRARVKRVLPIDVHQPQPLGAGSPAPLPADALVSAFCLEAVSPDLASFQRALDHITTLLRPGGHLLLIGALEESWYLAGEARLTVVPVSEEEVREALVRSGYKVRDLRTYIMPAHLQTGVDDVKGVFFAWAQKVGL
Chain of Catechol O-methyltransferase (Homo sapiens) (P21964 whole entry, looked up): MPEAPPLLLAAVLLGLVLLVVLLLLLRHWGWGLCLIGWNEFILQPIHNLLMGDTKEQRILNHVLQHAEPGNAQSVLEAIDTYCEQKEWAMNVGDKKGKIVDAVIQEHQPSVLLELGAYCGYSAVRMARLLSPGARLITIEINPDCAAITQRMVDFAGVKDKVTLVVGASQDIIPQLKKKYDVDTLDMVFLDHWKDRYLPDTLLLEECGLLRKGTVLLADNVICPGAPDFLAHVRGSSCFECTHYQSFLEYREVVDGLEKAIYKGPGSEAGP

Take `Cc1cccc(CCNC(=O)c2cc3n(n2)CC(C)(C(=O)NCc2ccccc2)N(C)C3=O)c1` (configuration not stated): the activity change, negative = inhibition in experiment [1] is 0.858% (inactive); in experiment [2], 3.01%; in experiment [3], 0.251%; in experiment [4] it was 3.89%; in experiment [5], 3.49%; in experiment [6], 1.3%.
`CCOc1ccccc1CN1C(=O)c2ccc(-c3ccco3)n2CC1(C)C(=O)NC1CCCCC1` (configuration not stated): the activity change, negative = inhibition in experiment [1] was 5.26% (inactive); in experiment [2] it was -1.1%; in experiment [3] it was 0%; in experiment [4] it was 5.47%; in experiment [5], 3.87%; in experiment [6], 0.061%.
Take `CCc1cccc(NC(=O)Cn2c(=O)oc3cc(S(=O)(=O)N4CCC(C)CC4)ccc32)c1`: the activity change, negative = inhibition in experiment [1] is 0.729% (inactive); in experiment [2] it was -4.13%; in experiment [3] it was 4.45%; in experiment [4] it was -8.18%; in experiment [5], -16.8%; in experiment [6], -14.1%.
Take `CC(C)Cn1c(=O)c2ccccc2n2c(=O)n(Cc3ccccc3Cl)nc12`: the activity change, negative = inhibition in experiment [1] was 3.16% (inactive); in experiment [2], 2.72%; in experiment [3], 1.02%; in experiment [4], 6.97%; in experiment [5] it was -2.52%; in experiment [6], 3.52%.
Regarding `O=C1N2CCCC2CN1C1CCN(Cc2ccsc2)CC1` (configuration not stated), the activity change, negative = inhibition is 3.52% (inactive) in experiment [1]; -1.71% in experiment [2]; 0.192% in experiment [3]; 0.939% in experiment [4]; -3.94% in experiment [5]; 6.61% in experiment [6].
As for `COc1ccc(C(=O)N2CCC3(CC2)CCC(O)(CN(C)C)CC3)cc1OC`, the activity change, negative = inhibition was 2.82% (inactive) in experiment [1]; -0.206% in experiment [2]; -1.89% in experiment [3]; -18.9% in experiment [4]; -5.54% in experiment [5]; -1.06% in experiment [6].
In the case of `COc1ccc(OC)c(CCNC(=O)CCn2ccc3cc(S(=O)(=O)N4CCCC4)ccc32)c1`, the activity change, negative = inhibition in experiment [1] was 1.88% (inactive); in experiment [2], 1.91%; in experiment [3], 4.56%; in experiment [4], 3.65%; in experiment [5], -0.408%; in experiment [6], 0.497%.
Regarding `Cc1cc(Nc2cc(N3CCN(C)CC3)nc(Sc3ccc(NC(=O)C4CC4)cc3)n2)n[nH]1`, the activity change, negative = inhibition is -3.15% (active) in experiment [1]; -71.8% in experiment [2]; 5.06% in experiment [3]; -13.3% in experiment [4]; -11.1% in experiment [5]; -0.531% in experiment [6].
For `O=C(CCc1nnc2ccc(NCCCN3CCCC3=O)nn12)NCc1ccccc1Cl`, the activity change, negative = inhibition was 10.2% (inactive) in experiment [1]; 1.96% in experiment [2]; 2.26% in experiment [3]; 10.9% in experiment [4]; 1.3% in experiment [5]; 9.12% in experiment [6].
With `CNC(=O)c1ccccc1Nc1nc(Nc2ccc(N3CCOCC3)cc2OC)ncc1Cl`, the activity change, negative = inhibition in experiment [1] was 1.38% (inactive); in experiment [2] it was -17.4%; in experiment [3], 6.33%; in experiment [4] it was -0.939%; in experiment [5] it was -26.5%; in experiment [6] it was -6.85%.
`CC1CCCC(NC(=O)C2(C)Cn3c(cc4sccc43)C(=O)N2c2ccc(Cl)cc2)C1C` (configuration not stated): the activity change, negative = inhibition in experiment [1] was -1.19% (inactive); in experiment [2] it was -1.5%; in experiment [3], 2.58%; in experiment [4], -0.753%; in experiment [5] it was 2.89%; in experiment [6], -5.61%.
As to `CCCN1C(=O)c2cc3sccc3n2CC1(C)C(=O)NC1CCC(C)CC1` (configuration not stated), the activity change, negative = inhibition in experiment [1] was 0.545% (inactive); in experiment [2], 0.536%; in experiment [3], 4.2%; in experiment [4], -0.49%; in experiment [5], 0.936%; in experiment [6], -2.48%.
